The record followed here is paper PMC5540273 (PLoS ONE, 2017).

Among the test systems are PDGFRA; PDGFRB; PDPK1; PFTAIRE2; PHKG1; PHKG2; PIK3C2B; PIK3C2G; PIK3CA; PIK3CB; PIK3CD; PIK3CG; PIKFYVE; PIM1; PIM2; PIM3.
Conditions in all cases: concentration: 1 μM,replicates: in singlicate; n = 1
Another test has as its system T1, PCTK2.
T1 construct: gene CDK17

The test system of the next test is T2, PCTK3.
T2 construct: gene CDK18

A further test relates to T3, PFTK1.
T3 construct: gene CDK14

Another test deals with T4, PIK4CB.
T4 construct: gene PI4KB

The structures appear in SMILES notation.
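Further: KINOMEscan kinase panel screen.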

On to `CC(=O)c1c(-c2ccncc2)[nH]c(-c2ccncc2)c1C` [GW493036], for which the “%Inh” value in the test with PCTK2 turned out to be 0%; in the test on PCTK3, 54%; in the test on PDGFRA it was 0%; with PDGFRB, 7%; in the test with PDPK1, 0%; in the test on PFTAIRE2, 0%. Also, the “%Inh” value in the test with PFTK1 was 26%; with PHKG1, 0%; in the test on PHKG2 it was 0%; in the test with PIK3C2B, 0%; in the test on PIK3C2G, 0%; in the test with PIK3CA it was 0%. In addition, the “%Inh” value with PIK3CB is 0%; with PIK3CD, 38%; in the test on PIK3CG, 0%; in the test on PIK4CB it was 0%; with PIKFYVE, 26%; with PIM1, 11%. Besides, the entries for the “%Inh” value in the test on PIM2 and in the test with PIM3 were 0% and 9%, respectively.

On to `Cn1ccc2ncnc(Oc3ccc(NC(=O)Nc4cc(C(C)(C)C)on4)c(Cl)c3)c21`, for which the “%Inh” value was 8% in the test on PCTK2; 7% in the test on PCTK3; 98.9% in the test on PDGFRA; 100% with PDGFRB; 0% in the test with PDPK1; 9% in the test on PFTAIRE2. In addition, the “%Inh” value is given as 0% with PFTK1; 3% with PHKG1; 9% in the test on PHKG2; 7% with PIK3C2B; 48% in the test with PIK3C2G; 5% in the test with PIK3CA. Besides, the “%Inh” value amounted to 8% in the test with PIK3CB; 12% in the test on PIK3CD; 4% in the test with PIK3CG; 0% in the test on PIK4CB; 19% with PIKFYVE; 1% with PIM1. The “%Inh” value came out at 0% in the test on PIM2 and 11% with PIM3.

Regarding `COc1cc2ncn(-c3cc(OCC4CCCCC4)c(C(N)=O)s3)c2cc1OC` [GSK204559], the “%Inh” value with PCTK2 stood at 0%; with PCTK3, 21%; in the test with PDGFRA it was 2%; with PDGFRB it was 66%; in the test with PDPK1 it was 17%; with PFTAIRE2, 34%. Also, the “%Inh” value in the test with PFTK1 was found to be 24%; in the test on PHKG1, 4%; in the test with PHKG2, 18%; with PIK3C2B, 0%; in the test with PIK3C2G, 38%; in the test with PIK3CA it was 0%. Further, the “%Inh” value was found to be 0% in the test with PIK3CB; 0% in the test with PIK3CD; 5% in the test with PIK3CG; 0% with PIK4CB; 0% with PIKFYVE; 0% with PIM1. The “%Inh” value with PIM2 is 0%; in the test on PIM3 it was 11%.

With `N#Cc1cccc(C(=O)NC2CCN(c3ccnc(Nc4ccc(F)cc4)n3)C2)c1` (centres unmarked) [GSK1379708], the “%Inh” value is recorded as 0% in the test with PCTK2; 0% in the test with PCTK3; 0% in the test with PDGFRA; 23% in the test with PDGFRB; 13% with PDPK1; 2% in the test on PFTAIRE2. For the same compound, the “%Inh” value was 11% in the test with PFTK1; 0% in the test with PHKG1; 0% with PHKG2; 0% with PIK3C2B; 0% in the test with PIK3C2G; 0% in the test with PIK3CA. The “%Inh” value in the test with PIK3CB, with PIK3CD, in the test with PIK3CG, in the test with PIK4CB, in the test with PIKFYVE and with PIM1 was 0% each time. For the same compound, the “%Inh” value in the test with PIM2 and in the test with PIM3 was 0% in each case.

As for `C[C@@H]1CNc2c(sc3ccc4nc(-c5ccc(O)cc5)ccc4c23)C(=O)N1`, the “%Inh” value was found to be 0% with PCTK2; 4% with PCTK3; 42% in the test with PDGFRA; 56% in the test with PDGFRB; 0% in the test with PDPK1; 18% in the test with PFTAIRE2. In addition, the “%Inh” value in the test on PFTK1 was 8%; with PHKG1, 31%; in the test on PHKG2, 0%; in the test on PIK3C2B it was 16%; in the test on PIK3C2G, 28%; with PIK3CA, 5%. For the same compound, the “%Inh” value in the test on PIK3CB is 34%; in the test on PIK3CD it was 39%; in the test with PIK3CG, 11%; in the test with PIK4CB it was 0%; in the test with PIKFYVE it was 18%; with PIM1 it was 37%. The “%Inh” value in the test with PIM2 came out at 93.7%; with PIM3, 72%.

For the compound `Cc1cccc2c(-c3ccncc3)c(-c3ccc(F)cc3)nn12.Cl` [GW461487], the “%Inh” value with PCTK2 amounted to 0%; with PCTK3, 0%; with PDGFRA, 0%; with PDGFRB it was 14%; in the test on PDPK1 it was 0%; with PFTAIRE2, 9%. Besides, the “%Inh” value in the test with PFTK1 was 11%; with PHKG1, 0%; with PHKG2, 0%; in the test with PIK3C2B it was 0%; in the test with PIK3C2G, 0%; in the test on PIK3CA it was 0%. For the same compound, the “%Inh” value was 0% in the test with PIK3CB; 0% with PIK3CD; 0% with PIK3CG; 0% in the test on PIK4CB; 0% in the test with PIKFYVE; 18% in the test with PIM1. For the same compound, the “%Inh” value in the test on PIM2 and with PIM3 was 0% in each case.

As for `COc1cccc(CNC(=O)NC2CCN(c3ccnc(Nc4cc(OC)c(OC)c(OC)c4)n3)C2)c1` (centres unmarked) [GSK1379765], the “%Inh” value worked out at 0% with PCTK2; 0% in the test with PCTK3; 6% in the test with PDGFRA; 51% with PDGFRB; 4% with PDPK1; 16% in the test with PFTAIRE2. Besides, the “%Inh” value came to 11% in the test with PFTK1; 15% in the test with PHKG1; 0% in the test on PHKG2; 0% in the test with PIK3C2B; 0% with PIK3C2G; 0% with PIK3CA. Also, the “%Inh” value in the test with PIK3CB was determined as 83%; in the test on PIK3CD, 35%; in the test with PIK3CG, 0%; with PIK4CB, 67%; in the test with PIKFYVE, 0%; in the test on PIM1, 0%. For the same compound, the “%Inh” value with PIM2 and with PIM3 was 0% throughout.

Regarding `O=c1[nH]cc(-c2ccc(O)cc2)c2sc(-c3ccncc3)cc12` [GSK1033723], the “%Inh” value worked out at 12% in the test with PCTK2; 17% with PCTK3; 0% in the test with PDGFRA; 18% with PDGFRB; 0% with PDPK1; 11% in the test on PFTAIRE2. Further, the “%Inh” value was determined as 18% in the test on PFTK1; 7% in the test with PHKG1; 22% in the test on PHKG2; 0% in the test with PIK3C2B; 20% in the test with PIK3C2G; 0% in the test with PIK3CA. For the same compound, the “%Inh” value in the test on PIK3CB turned out to be 13%; with PIK3CD, 39%; with PIK3CG, 7%; in the test with PIK4CB, 0%; in the test on PIKFYVE, 0%; in the test with PIM1, 0%. Also, the entries for the “%Inh” value in the test on PIM2 and with PIM3 were 13% and 0%, respectively.

In the case of `COc1cc2nccc(Nc3ccc(Oc4ccccc4)cc3)c2cc1OC.Cl` [GI261656], the “%Inh” value with PCTK2 came to 0%; with PCTK3, 0%; in the test with PDGFRA it was 77%; in the test with PDGFRB it was 92%; in the test with PDPK1 it was 0%; with PFTAIRE2, 5%. For the same compound, the “%Inh” value is recorded as 9% with PFTK1; 0% with PHKG1; 6% in the test with PHKG2; 0% in the test with PIK3C2B; 0% in the test on PIK3C2G; 0% with PIK3CA. In addition, the “%Inh” value in the test with PIK3CB worked out at 0%; with PIK3CD it was 0%; in the test on PIK3CG it was 0%; in the test on PIK4CB, 0%; in the test with PIKFYVE, 5%; in the test with PIM1, 0%. The “%Inh” value in the test with PIM2 and with PIM3 was 0% each time.

Consider `NC(=O)c1ccc(-c2cc3ncnc(SCC(=O)O)c3s2)cc1`, for which the “%Inh” value in the test with PCTK2 stood at 0%; in the test with PCTK3, 2%; in the test on PDGFRA, 71%; in the test with PDGFRB, 80%; in the test with PDPK1 it was 0%; with PFTAIRE2, 0%. The “%Inh” value is recorded as 7% in the test with PFTK1; 0% in the test on PHKG1; 1% with PHKG2; 0% with PIK3C2B; 20% in the test with PIK3C2G; 0% in the test on PIK3CA. In addition, the “%Inh” value in the test with PIK3CB was 15%; with PIK3CD, 0%; in the test on PIK3CG it was 0%; in the test with PIK4CB, 0%; with PIKFYVE it was 42%; with PIM1, 7%. Also, the “%Inh” value with PIM2 and in the test with PIM3 was 22% in each case.
